Results filed as inconclusive are left out. The source made the active and inactive calls. Calls follow the shape of the full dose curve.
Columns and labels:
[1] = qHTS drug screen for cell cycle checkpoint inhibitors in PARPi-resistant BRCA-mutant ovarian cancer cell lines. (AID 1963452); conditions: PEO1/OlaR viability, CellTiter-Glo luminescence, 96 h, stronger effect = lower value
Method in brief: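 PEO1, PEO4 and PEO1/OlaR ovarian cancer cells, 600 per well, exposed 96 h at 37C to a dilution series. Viability read by CellTiter-Glo luminescence, normalized to DMSO and empty wells; activity summarized as Z-AUC.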

[2] = qHTS for identification of novel therapeutic agents for treatment of microphthalmiaassociated transcription factor (MiT) renal cell carcinoma (RCC) (AID 1963991); conditions: CellTiter-Glo, 48 h, stronger effect = lower value
Method in brief: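 Three TFE3-fusion RCC lines (UOK109, UOK124, UOK145), 500 cells/well in complete medium, were treated with MIPE 4.0 compounds for 48 hours at 37 C. Viability was by CellTiter-Glo luminescence, normalized to DMSO (100%) and empty wells (0%); curves fitted over 11 concentrations.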

[3] = measured here: PEO1 parental Z-AUC
[4] = TFE3-RCC UOK109 viability, measured here: UOK109 Z-AUC
[5] = TFE3-RCC viability, measured here: UOK124 Z-AUC
[6] = TFE3-RCC viability, measured here: UOK145 Z-AUC

| Compound | Z-AUC [1] | Z-AUC [1, 3] | Z-AUC ([1]; measured here: PEO4 Z-AUC) | z-score [2, 4] | z-score [2, 5] | z-score [2, 6] |
| --- | --- | --- | --- | --- | --- | --- |
| COc1ccc(CCN(C)CCCOc2ccc(S(=O)(=O)c3[nH]c4ccccc4c3C(C)C)cc2)cc1OC | -0.498 (inactive) | 0.248 | 0.439 |  |  |  |
| CCOC(=O)N1c2ccc(C(F)(F)F)cc2[C@@H](N(Cc2cc(C(F)(F)F)cc(C(F)(F)F)c2)C(=O)OC)C[C@H]1CC | -1 (inactive) | 0.195 | -0.682 | 0.825 | 0.72 | 0.57 |
| CCCCCCCCCCCCCCCC(=O)O[C@H]1[C@@H](O)[C@@H](O)[C@@H]([C@H](NC(=O)[C@@H]2C[C@@H](CCC)CN2C)[C@H](C)Cl)O[C@@H]1SC | 1.31 (inactive) | 0.604 | 0.552 |  |  |  |
| O=C(c1ccc(C(=O)N2CCC(N3CCCC3)CC2)c(Nc2ccccc2)c1)N1CCC(N2CCCC2)CC1 | 0.276 (inactive) | 0.308 | 0.42 | 0.9 | 1.07 | 0.591 |
| CCOC(=O)c1c(CSc2ccccc2)n(C)c2cc(Br)c(O)c(CN(C)C)c12 | 0.838 (inactive) | 0.193 | 0.129 |  |  |  |
| C=CC(=O)Nc1cccc(Sc2nc(Nc3ccc(N4CCN(C)CC4)cc3)ncc2Cl)c1 | -0.713 (inactive) | 0.0484 | 0.0662 |  |  |  |
| O=C(O)Cc1cccc(OCCCN(Cc2cccc(C(F)(F)F)c2Cl)CC(c2ccccc2)c2ccccc2)c1 | -0.299 (inactive) | 0.225 | 0.165 | -0.604 | 0.0786 | 0.416 |
| CC(C)(F)C[C@H](N[C@@H](c1ccc(-c2ccc(S(C)(=O)=O)cc2)cc1)C(F)(F)F)C(=O)NC1(C#N)CC1 | -0.727 (inactive) | 1.36 | 0.322 |  |  |  |
| Cc1nc(C(=O)NCC(=O)O)c(O)c2ccc(Oc3ccccc3)cc12 | 1.39 (inactive) | 0.88 | 0.853 |  |  |  |
| CCCCC(C)(C)[C@H](O)C=C[C@H]1[C@H](O)CC(=O)[C@H]1CC=CCCCC(=O)O | 0.66 (inactive) | 0.266 | 0.726 |  |  |  |
| Cc1ccc2c(=O)c3cccc(CC(=O)O)c3oc2c1C | 0.508 (inactive) | 0.654 | 0.37 |  |  |  |
| COc1nccc(-c2c(-c3ccc(F)cc3)ncn2C2CCNCC2)n1 | 1.19 (inactive) | 0.981 | 0.889 |  |  |  |
| NCC1CCC(C(=O)O)CC1 (stereo not given) | -0.425 (inactive) | -0.68 | -0.142 | 0.68 | 0.972 | 0.669 |
| COC1CCC(C(=O)c2ccc3nc4c(cc3c2)CCCO4)CC1 (stereo not given) | -0.16 (inactive) | -0.298 | 0.0226 |  |  |  |
| Cc1csc(-c2nnc(Nc3ccc(Oc4ncccc4-c4ccnc(N)n4)cc3)c3ccccc23)c1 | -0.397 (inactive) | -0.785 | -1.53 |  |  |  |
| CCc1cccc(CC)c1NC(=O)N1Cc2[nH]nc(NC(=O)c3ccc(N4CCN(C)CC4)cc3)c2C1 | -0.0238 (inactive) | 0.421 | -0.125 |  |  |  |
| CC(C)C[C@@H](C(=O)N[C@H](C(=O)OC1CCCC1)c1ccccc1)[C@H](O)C(=O)NO | -0.457 (inactive) | -0.511 | -0.774 |  |  |  |
| Cc1ccc(C2=Nc3ccc(Cl)cc3OC2)cc1 | 1.28 (inactive) | 0.878 | 0.727 |  |  |  |
| COc1nc(C)cnc1NS(=O)(=O)c1cccnc1-c1ccc(-c2nnco2)cc1 | 1.25 (inactive) | 1.67 | 1.16 | 1.22 | 0.956 | 0.662 |
| Clc1ccc(C2(c3ccc(-c4cn[nH]c4)cc3)CCNCC2)cc1 | 0.223 (inactive) | 0.18 | 0.0319 |  |  |  |
| NC[C@H]1O[C@H](O[C@@H]2[C@@H](O)[C@@H](O[C@H]3O[C@H](CO)[C@@H](O)[C@H](N)[C@@H]3O)[C@H](N)C[C@@H]2N)[C@H](O)[C@@H](O)[C@H]1O | 1.2 (inactive) | 0.776 | 0.763 | 1.51 | 0.542 | 0.0704 |
| CC(=O)NCCC(=O)N[C@@H](CCC(N)=O)C(=O)N[C@@H](CO)C(=O)N[C@@H](CCC(N)=O)C(=O)N[C@@H](CCC(N)=O)C(=O)N[C@H](C(=O)N[C@@H](Cc1ccccc1)C(=O)N[C@]1(C)CCCCCCC=CCCC[C@@](C)(C(=O)N[C@@H](CCC(N)=O)C(=O)N[C@@H](CC(N)=O)C(N)=O)NC(=O)[C@H](CC(C)C)NC(=O)[C@H](CC(C)C)NC(=O)[C@@H](CCCNC(=N)N)NC(=O)[C@H](Cc2c[nH]c3ccccc23)NC(=O)[C@H](CC(C)C)NC(=O)[C@H](CC(N)=O)NC1=O)[C@H](C)O | -0.975 (inactive) | -0.536 | -0.428 |  |  |  |
| Cc1nc2c([nH]1)CCN(C(=O)c1ccc(NC(=O)c3ccccc3-c3ccccc3)cc1)c1ccccc1-2 | 0.604 (inactive) | 0.56 | 0.851 | -0.104 | 0.486 | 0.369 |

Source: PubChem BioAssay (NCATS)
